The values that follow come from the supplement of paper PMC9023506.

The structures appear in SMILES notation. Structures can show the parent of a compound that is named as a salt.

In the experiment the test system is Danio rerio larvae (5 dpf). Put plainly: activity during first hour (no stimuli), difference vs DMSO (percentage points (treated minus DMSO)); higher = more of the behaviour than the DMSO vehicle control. Particulars: 10 µM; exposure time: 3 h pre-incubation + 3 h imaging. The procedure: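 5-dpf wild-type zebrafish larvae were imaged in 96-well plates. They were treated with 190 Tocris FDA-approved drugs at 10 µM (1 µl/ml DMSO) for 3 h before and 3 h during imaging at 28.5 °C, 48 larvae per drug. Automated image analysis gave % time moving and optomotor responses. Values are drug group mean minus DMSO vehicle mean (n=844), in percentage points, for 10 behaviours.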
Take `CC(O)(CS(=O)(=O)c1ccc(F)cc1)C(=O)Nc1ccc(C#N)c(C(F)(F)F)c1` (configuration not stated) [Bicalutamide]: the “activity during first hour” value was determined as 4.47.

As to `C=CCN1C[C@H](C(=O)N(CCCN(C)C)C(=O)NCC)C[C@@H]2c3cccc4[nH]cc(c34)C[C@H]21` [Cabergoline], the “activity during first hour” value was -9.57.

Regarding `COc1cc2c(cc1OC)C1CC(=O)C(CC(C)C)CN1CC2` (configuration not stated) [Tetrabenazine], the “activity during first hour” value worked out at 3.91.

For `Cc1cccc([C@H](C)c2c[nH]cn2)c1C` [Dexmedetomidine hydrochloride], the “activity during first hour” value was -27.8.

In the case of `N[C@@H]1C[C@H]1c1ccccc1` [Tranylcypromine hydrochloride], the “activity during first hour” value was -14.1.

Take `O=c1[nH]c2ccccc2n1C1CCN(CCCC(c2ccc(F)cc2)c2ccc(F)cc2)CC1` [Pimozide]: the “activity during first hour” value was -12.5.

`CCN(C)C(=O)Oc1cccc([C@H](C)N(C)C)c1` [Rivastigmine tartrate]: the “activity during first hour” value came to 6.97.

In the case of `CN1C[C@H](C(=O)N[C@]2(C)O[C@@]3(O)[C@@H]4CCCN4C(=O)[C@H](Cc4ccccc4)N3C2=O)C[C@@H]2c3cccc4[nH]cc(c34)C[C@H]21` [Dihydroergotamine mesylate], the “activity during first hour” value came to 4.7.

For the compound `CC[C@@H](C(N)=O)N1CCCC1=O` [Levetiracetam], the “activity during first hour” value turned out to be 7.99.

With `COc1ccc(C(CN(C)C)C2(O)CCCCC2)cc1` (configuration not stated) [Venlafaxine hydrochloride], the “activity during first hour” value was -22.5.

`C=C1C[C@@H]2[C@H](CC[C@]3(C)C(=O)CC[C@@H]23)[C@@]2(C)C=CC(=O)C=C12` [Exemestane]: the “activity during first hour” value was -19.6.

Turning to `CC(C)C[C@H]1C(=O)N2CCC[C@H]2[C@]2(O)O[C@](NC(=O)[C@@H]3C=C4c5cccc6[nH]c(Br)c(c56)C[C@H]4N(C)C3)(C(C)C)C(=O)N12` [Bromocriptine mesylate], the “activity during first hour” value was 15.2.
